Experiment [1] is described as follows: ACEA_ER_80hr: ACEA Biosciences xCELLigence Real-Time Cell Analysis on Estrogen Receptor Agonism for Proliferation (AID 2282667; active = hit-call score of the fitted dose curve at least 0.9, where 1 is the maximum). The following applies: T47D proliferation, impedance (xCELLigence), 80 h. Put shortly:
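T-47D cells monitored by electrical impedance (xCELLigence) with compound present throughout; 80 h timepoint, positive-direction fitting versus DMSO. Eight-point 1:4 dilutions from 100 uM final, duplicate plates.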

Experiment [2] in a line: APR_HepG2_CellCycleArrest_24hr: Apredica 24-hour HepG2 Assay for Cell Cycle Arrest (AID 2282905).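 Note: cell cycle arrest scored as ratio of 2N to 4N nuclear DNA content.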 The following applies: imaging, actives raise or lower the signal. The essentials: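 Readout: Hoechst 33342 nuclear DNA content by high-content fluorescent imaging, six images/well, 20x. Human HepG2 liver cells, 24 hr compound exposure, 0.39–200 uM, final DMSO 0.5% v/v. Gain or loss fitted relative to DMSO baseline.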

The nature of experiment [3]: APR_HepG2_NuclearSize_24hr: Apredica 24-hour HepG2 Assay for Nuclear Size (AID 2282907). The following applies: high-content imaging, actives raise or lower the signal. Put shortly:
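Read-out: nuclear diameter from Hoechst 33342 (2 ug/mL) imaging of fixed HepG2 cells, 20x, six fields/well. Compounds ran at 0.39–200 uM for 24 hr, 0.5% DMSO final. Gain or loss was fitted bidirectionally relative to the DMSO baseline.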

The nature of experiment [4]: APR_HepG2_CellLoss_24hr: Apredica 24-hour HepG2 Assay for Cell Loss (AID 2282908).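 For AC50: fit in both directions so a hit may be cell loss or gain.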 The settings on record: high-content imaging. Put shortly:
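Read-out: Hoechst 33342-stained nuclei counted by automated fluorescence imaging after formaldehyde fixation and Triton permeabilization. Ten concentrations, 0.39 to 200 uM, duplicate wells, 0.5% DMSO final. Gain or loss of signal fitted relative to DMSO baseline.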

Experiment [5] can be described thus: APR_HepG2_MicrotubuleCSK_24hr: Apredica 24-hour HepG2 Assay for Microtubule CSK Stabilty (AID 2282909). The settings on record: HepG2 microtubule cytoskeleton imaging, actives raise or lower the signal. The essentials:
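Read-out: alpha-tubulin immunofluorescence intensity by automated high-content imaging of fixed HepG2 cells after 24 h compound treatment. Ten concentrations, 0.39 to 200 uM, in duplicate; DMSO 0.5% v/v. Taxol positive control; DMSO-normalized bidirectional curve fitting.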

Experiment [6] can be described thus: APR_HepG2_MitoticArrest_24hr: Apredica 24-hour HepG2 Assay for Mitotic Arrest (AID 2282910). The following applies: high-content imaging, actives raise or lower the signal. Put shortly:
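HepG2, 24 hr dosing, 0.39–200 uM, 0.5% DMSO final. Formaldehyde-fixed, Triton-permeabilised, anti-phospho-histone H3 plus Hoechst. ArrayScan imaging at 20x; bidirectional fit vs DMSO baseline.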

A short description of experiment [7]: APR_HepG2_MitoMembPot_24hr: Apredica 24-hour HepG2 Assay for Mitochondrial Membrane Potential (AID 2282911). The following applies: imaging, actives raise or lower the signal. Put shortly: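 HepG2 cells exposed 24 h to 0.39–200 uM compounds in duplicate, 0.5% v/v DMSO final. MitoTracker Red CMXRos 250 nM loaded 30 min before formaldehyde fixation; high-content imaging at 20x, bidirectional fit versus DMSO.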

A short description of experiment [8]: APR_HepG2_MitoMass_24hr: Apredica 24-hour HepG2 Assay for Mitochondrial Mass (AID 2282912). The following applies: high-content imaging, actives raise or lower the signal. Put shortly: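 HepG2, 24 hr dosing, 10 concentrations 0.39–200 uM in duplicate, DMSO 0.5% final. MitoTracker Red CMXRos 250 nM, 30 min pre-fix; 3.7% formaldehyde fix. Imaging-based fluorescence intensity; gain/loss fit vs DMSO baseline.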

The nature of experiment [9]: APR_HepG2_p53Act_24hr: Apredica 24-hour HepG2 Assay for p53 Activation (AID 2282913).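 Note: p53 protein immunofluorescence averaged per cell in HepG2 with Hoechst nuclei.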 The following applies: high-content imaging, actives raise or lower the signal. The essentials:
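HepG2 cells exposed 24 h to compounds at 0.39–200 uM in duplicate, 0.5% v/v DMSO final; fixed, permeabilized, stained with anti-p53 antibody and Hoechst 33342; fluorescence imaging; bidirectional curve fit versus DMSO.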

Experiment [10] can be described thus: APR_HepG2_CellCycleArrest_72hr: Apredica 72-hour HepG2 Assay for Cell Cycle Arrest (AID 2282914). The following applies: high-content imaging, actives raise or lower the signal. Put shortly: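 HepG2 cells exposed 72 h in duplicate to 0.39–200 uM compound, 0.5% DMSO final. Formaldehyde-fixed, Hoechst 33342-stained nuclei imaged at 20x, six fields per well; DNA content per valid cell quantified by cell-cycle image analysis, bidirectional fit versus DMSO.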

A short description of experiment [11]: APR_HepG2_CellLoss_72hr: Apredica 72-hour HepG2 Assay for Cell Loss (AID 2282915). The settings on record: high-content imaging. The essentials: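 HepG2 cells exposed 72 h to compound at 0.39–200 uM (10 concentrations, duplicate) in 0.5% DMSO. Fixed with 3.7% formaldehyde and Hoechst 33342-stained. Imaged at 20x; nuclear count gives cell number, fitted bidirectionally versus DMSO.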

Experiment [12] in a line: APR_HepG2_P-H2AX_72hr: Apredica 72-hour HepG2 Assay for H2AX Phosphorylation (AID 2282916).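 Note: phospho-histone H2A.x immunostain intensity per cell marking DNA damage.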 The settings on record: imaging, actives raise or lower the signal. The essentials: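 Readout: phospho-H2A.x immunofluorescence (FITC secondary) plus Hoechst nuclear stain, high-content imaging at 20x, six fields/well. HepG2, 72 hr compound exposure, 0.39–200 uM, final DMSO 0.5% v/v. Gain or loss fitted relative to DMSO baseline.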

Experiment [13] in a line: APR_HepG2_MitoMembPot_72hr: Apredica 72-hour HepG2 Assay for Mitochondrial Membrane Potential (AID 2282917). The following applies: imaging, actives raise or lower the signal. Put shortly:
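HepG2 cells dosed 72 hr with compound at 0.39–200 uM in duplicate, 0.5% v/v DMSO final. Mitochondria stained with 250 nM MitoTracker Red CMXRos for 30 min before formaldehyde fixation, imaged by high-content fluorescence; bidirectional fit versus DMSO.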

The nature of experiment [14]: APR_HepG2_MitoticArrest_72hr: Apredica 72-hour HepG2 Assay for Mitotic Arrest (AID 2282918). The settings on record: high-content imaging, actives raise or lower the signal. The essentials: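 HepG2 cells treated 72 h at 0.39–200 uM, 0.5% DMSO final; formaldehyde-fixed, stained with Hoechst 33342 and phospho-histone H3 antibody, imaged by high-content fluorescence; bidirectional fit versus DMSO.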

The nature of experiment [15]: APR_HepG2_MicrotubuleCSK_72hr: Apredica 72-hour HepG2 Assay for Microtubule CSK Stabilty (AID 2282919). The following applies: HepG2 microtubule cytoskeleton, high-content imaging, actives raise or lower the signal. Put shortly: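 HepG2, 72 hr cmpd exposure, 0.39–200 uM (10 pts, duplicate), 0.5% DMSO. 3.7% formaldehyde fix, 0.5% Triton perm, anti-alpha-tubulin/Cy5 plus Hoechst. HCS fluorescence intensity; bidirectional fit vs DMSO baseline; taxol as positive control.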

Experiment [16] can be described thus: APR_HepG2_P-H2AX_24hr: Apredica 24-hour HepG2 Assay for H2AX Phosphorylation (AID 2282920). The settings on record: high-content imaging, actives raise or lower the signal. The essentials: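 HepG2 cells dosed 24 h at 0.39–200 uM (10 points, duplicate, 0.5% DMSO final). Formaldehyde-fixed and permeabilized, then immunostained for phospho-H2A.x with Hoechst. Fluorescence quantified by high-content imaging, fitted bidirectionally versus DMSO.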

Experiment [17] in a line: APR_HepG2_StressKinase_72hr: Apredica 72-hour HepG2 Assay for Stress Kinase (AID 2282921). The settings on record: HepG2 stress kinase (phospho-c-Jun) imaging, actives raise or lower the signal. Put shortly: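 Phospho-c-Jun immunofluorescence measured by high-content imaging at 20x, six fields per well; bidirectional curve fitting against DMSO as baseline. Dosing: 0.39–200 uM, 72 h, 0.5% DMSO final.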

Experiment [18] is described as follows: APR_HepG2_StressKinase_24hr: Apredica 24-hour HepG2 Assay for Stress Kinase (AID 2282922). The following applies: HepG2 stress kinase (phospho-c-Jun) imaging, actives raise or lower the signal. The essentials:
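Read-out: phospho-c-Jun immunofluorescence (Cy3 secondary) quantified by high-content imaging at 20x, nuclei defined by Hoechst 33342. Human HepG2 liver cells dosed 24 hr, 0.39–200 uM, DMSO 0.5% v/v; gain or loss of signal fitted relative to DMSO.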

A short description of experiment [19]: APR_HepG2_p53Act_72hr: Apredica 72-hour HepG2 Assay for p53 Activation (AID 2282923).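 Note: average cellular p53 protein immunofluorescence intensity in HepG2 cells.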 The settings on record: high-content imaging, actives raise or lower the signal. Put shortly:
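Readout: p53 immunofluorescence quantified by automated high-content imaging at 20x, six fields per well, nuclei located via Hoechst. Dosing ran 72 hr over ten concentrations from 0.39 to 200 uM; bidirectional curve fitting against DMSO baseline.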

A short description of experiment [20]: APR_HepG2_MitoMass_72hr: Apredica 72-hour HepG2 Assay for Mitochondrial Mass (AID 2282924).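 Note: MitoTracker Red CMXRos stain intensity per cell imaged as mitochondrial mass.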 The following applies: high-content imaging, actives raise or lower the signal. Put shortly:
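Read-out: MitoTracker Red fluorescence intensity from automated imaging (20x, six fields per well) in human HepG2 liver cells. Dosing ran 72 hr, 0.39–200 uM, 0.5% DMSO; bidirectional curve fitting versus DMSO baseline.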

The structures appear in SMILES notation. “And” between values parts separate entries of the source, which are not always exact repeats. Equal entries are not always repeated. Inconclusive results are not listed. The source made the active and inactive calls. Rule for the calls, unless noted: active = hit-call score of the fitted dose curve at least 0.9, where 1 is the maximum; inactive = score below 0.9.

By AC50 is commonly meant the midpoint of the concentration-response curve, whichever way the signal moves. Take `CCCCCCCCCCCCCC[N+](C)(C)C`: the AC50 in [1] is 128 nM (active) and 101 nM (active).
Regarding `COCC(C)OCC(C)O` (stereo unspecified), the result in experiment [1], in experiment [2], in experiment [3], in experiment [4], in experiment [5] and in experiment [6] was inactive. Moreover, the molecule was called inactive in [7], in experiment [8], in [9], in experiment [10], in experiment [11] and in [12]. In addition, the molecule was called inactive in experiment [13], in [14], in experiment [15], in [16], in experiment [17] and in experiment [18]. The molecule was called inactive in experiment [19] and in experiment [20].
On to `CCc1ccc(CCOc2ccc(CC3SC(=O)NC3=O)cc2)nc1` (stereo unspecified), for which the outcome in experiment [1], in experiment [3], in [5], in experiment [6], in [7] and in experiment [8] was inactive. Besides, the molecule was classed as inactive in experiment [9], in experiment [13], in experiment [15], in experiment [16], in [17] and in experiment [19]. Moreover, the half-maximal activity concentration (AC50) in experiment [2] is 30.6 µM (active); in [4] it was 110 µM (active); in [10], 94.4 µM (active); in experiment [11] it was 112 µM (active); in experiment [12], 103 µM (active); in experiment [14] it was 103 µM (active). Also, in experiment [20], the AC50 is 57.6 µM (active).
For `Cc1ccc(S(=O)(=O)O)c(C)c1`, in [1], the molecule was called inactive.
Consider `C#C[C@]1(O)CC[C@H]2[C@@H]3CCC4=CC(=O)CC[C@@H]4[C@H]3CC[C@@]21C`, for which the AC50 in experiment [1] was 3.95 nM (active) and 5.39 nM (active) and 91.8 nM (active). For the same molecule, the result in experiment [2], in experiment [3], in [4], in experiment [5], in [6] and in experiment [7] was inactive. In addition, the call in [8], in experiment [9], in [10], in experiment [11], in experiment [12] and in experiment [13] was inactive. For the same molecule, the molecule was called inactive in experiment [14], in [15], in experiment [16], in experiment [17], in [18] and in experiment [19]. Besides, the molecule was classed as inactive in [20].
Regarding `CC(C)(C)c1cc(C(C)(C)C)c(O)c(C(C)(C)C)c1`, the AC50 in experiment [1] is 10.6 µM (active); in [11], 39.1 µM (active); in experiment [19] it was 0.357 µM (active). In addition, the call in [2], in experiment [3], in experiment [4], in experiment [5], in experiment [6] and in experiment [7] was inactive. Moreover, the call in [8], in experiment [9], in experiment [10], in experiment [12], in [13] and in [14] was inactive. Further, the outcome in experiment [15], in experiment [16], in experiment [17], in experiment [18] and in experiment [20] was inactive.
On to `CC[C@H](c1ccc(O)cc1)[C@@H](CC)c1ccc(O)cc1`, for which the AC50 in experiment [1] is 6.89 nM (active) and 5.23 nM (active) and 2.6 nM (active); in experiment [7], 0.0485 µM (active). For the same molecule, the result in [2], in experiment [3], in experiment [4], in experiment [5], in experiment [6] and in experiment [8] was inactive. In addition, the molecule was called inactive in experiment [9], in experiment [10], in experiment [11], in [12], in experiment [13] and in experiment [14]. Besides, the molecule was called inactive in experiment [15], in experiment [16], in [17], in experiment [18], in [19] and in experiment [20].
In the case of `O=C(O)Cc1cc(I)c(Oc2cc(I)c(O)c(I)c2)c(I)c1`, the call in [1], in [3], in experiment [4], in [5], in experiment [6] and in experiment [7] was inactive. Besides, the call in experiment [8], in experiment [11], in experiment [12], in experiment [13], in [14] and in experiment [15] was inactive. For the same molecule, the outcome in [16], in [17], in experiment [18], in [19] and in [20] was inactive. Besides, the AC50 was 109 µM (active) in experiment [2], 72.2 µM (active) in experiment [9] and 72.5 µM (active) in experiment [10].

Values taken from PubChem BioAssay (EPA / NIEHS).
